Unmarked numbers belong to inactive results.
Tested on: Vero E6 infected with SARS-CoV-2
Assay: inhibition of SARS-CoV-2 cytopathic effect; higher = more antiviral protection, active = above 15
Conditions: 48 h

Structure (SMILES)	inhibition of SARS-CoV-2 cytopathic effect (1 nM)	inhibition of SARS-CoV-2 cytopathic effect (8.33 nM)	inhibition of SARS-CoV-2 cytopathic effect (100 nM)	inhibition of SARS-CoV-2 cytopathic effect (833.33 nM)	inhibition of SARS-CoV-2 cytopathic effect (10000 nM)
O=C(O)c1ccc(-c2c[nH]c3ncc(-c4ccccc4)cc23)cc1C1CCCC1	4.37%	5.26%	0.74%	1.88%	-0.09%
Cc1ncc(CO)c(/C=N/NC(=O)c2ccncc2)c1O [pyridoxal-isonicotinoyl-hydrazone]	3.14%	-0.89%	-0.41%	0.28%	-0.54%
Cc1cc(N)c2ccccc2[n+]1CCCCCCCCCC[n+]1c(C)cc(N)c2ccccc21 [dequalinium]	1.5%	2.58%	-2.33%	-2.88%	-3.48%
CCCN(CCC)C(=O)C1=Cc2ccc(-c3ccc(C(=O)N4CCCC4)cc3)cc2N=C(N)C1 [motolimod]	0.77%	0.05%	1.88%	1.37%	-1.01%
COc1cc(/C=C(\C#N)C(N)=O)cc(CSc2nc3ccccc3s2)c1O [tyrphostin-AG-825]	2.84%	1.12%	0.69%	-0.02%	0.99%
CCC(=O)NS(=O)(=O)c1ccc(-c2c(-c3ccccc3)noc2C)cc1 [parecoxib]	-0.31%	0.02%	1.66%	1.26%	-1.54%
CN(C)C(=O)Nc1cccc(-c2ccc(N(C)C)cc2)c1 [atglistatin]	-1.57%	-1.64%	1.22%	0.77%	1.31%
COc1ccc2c(OCc3nnc4ccc(-c5ccccc5)nn34)ccnc2c1	1.19%	-0.48%	0.42%	-0.17%	1.81%
COc1cc(NC(=O)c2ccccn2)ccc1Cl	-0.99%	-1.87%	1.63%	2.18%	1.18%
O=C1OC(c2ccc(O)cc2)(c2ccc(O)cc2)c2ccccc21 [phenolphthalein]	-1.78%	2.66%	-1.09%	-0.27%	0.56%
CC(C)C[C@H](NC(=O)[C@H](CCc1ccccc1)NC(=O)CN1CCOCC1)C(=O)N[C@@H](Cc1ccccc1)C(=O)N[C@@H](CC(C)C)C(=O)[C@@]1(C)CO1 [carfilzomib]	-1.68%	-2.43%	11.4%	34.9% (active)	10.2%
C=C1CC[C@@H]2[C@](C)(CO)[C@H](O)CC[C@@]2(C)[C@@H]1C/C=C1/C(=O)OC[C@H]1O [andrographolide]	-3.07%	-2.2%	-0.1%	8.92%	32.5% (active)
CC(C)(O)CS(=O)(=O)Nc1ccc2c(c1)CCN(C(=O)COc1cccnc1)C2 [Nampt-IN-1]	-1.96%	-2.55%	-5.64%	-15.6%	-25.6%
COc1ccc(C2=N[C@@H](c3ccc(Cl)cc3)[C@@H](c3ccc(Cl)cc3)N2C(=O)N2CCNC(=O)C2)c(OC(C)C)c1 [nutlin-3]	1.71%	1.61%	5.23%	5.08%	3.38%
c1ccc2sc(SN3CCOCC3)nc2c1 [N-oxydiethylenebenzothiazole-2-sulfenamide]	-2.53%	-1.68%	-1.37%	0.03%	-1.24%
CCOP(=S)(OCC)Oc1cc(C)nc(C(C)C)n1 [dimpylate]	1.47%	-0.54%	2.07%	1.11%	-3.47%
CCCC(=O)Nc1ncnc2c1ncn2[C@@H]1O[C@@H]2COP(=O)(O)O[C@H]2[C@H]1OC(=O)CCC [bucladesine]	-1.3%	-3.37%	-2.82%	0.58%	1.04%

Reference: the supplement of paper PMC13380429
